Screening data deposited in PubChem BioAssay by National Center for Advancing Translational Sciences (NCATS).
Pf Dd2 growth – Plasmodium falciparum Dd2 growth inhibition. 120,000 tested, 4.3% active. P. falciparum Dd2 growth, SYBR Green, 72 h. Potency, µM (series often up to 28.9 µM), inactives show at the highest dose activity, negative = inhibition, actives largely listed as inhibitors; active = well fitted inhibition curve with a large enough effect;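 also: plate controls were DMSO vehicle for no effect and reference drug for full effect; nearly all actives have a fitted effect of over 65% in size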
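Readout: SYBR Green fluorescence, 485 nm excitation, 535 nm emission, after ~16 h lysis at 37C. Before that, Dd2-infected red cells (2.5% hematocrit) grew 72 h with compound, 29 uM top final concentration.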
Numbers without * were called inactive; i = inactive; [ ] = dose if it differs, or a comment. This excerpt belongs to a sample that is enriched for hits. Potency is read from the fitted curve at half-maximal effect.

SMILES | Pf Dd2 growth
CCN(Cc1cccc(OCCO)c1)CC1CCCN(CCc2cccc(OC)c2)C1 (centres undefined) | 10µM*
C#C[C@H]1CN2CC[C@H]1C[C@@H]2CNS(=O)(=O)c1cccc(F)c1 | 8.9µM*
C=C[C@H]1CN2CC[C@H]1C[C@@H]2CNS(C)(=O)=O | -13%[44.1 µM]
Cc1nc(-c2ccco2)cc([C@H]2CN3CC[C@H]2C[C@@H]3CNS(C)(=O)=O)n1 | i
CCCCN(C)C(=O)c1ccc2c(c1)N(Cc1cccc(F)c1)C(=O)c1ccccc1S2 | i
COc1ccc(CC(=O)N2CCC3(CC2)CC(O)CCO3)cc1Cl (centres undefined) | -21%
Cc1ccc(NC(=O)N2CCC(CCNC(=O)c3n[nH]c4ccccc34)CC2)cc1F | 4µM*
CCC(CC)c1cc([C@H]2CN3CC[C@H]2C[C@@H]3CNC2CCN(C)CC2)nc(-c2ccncc2)n1 | 1.4µM*
CCC(CC)CN1CC2(CCN(C(=O)c3cnc(NC)nc3)CC2)OC1=O | 9%
COc1cccc(-n2c(SCC(=O)c3ccc(Cl)cc3)nc3c([nH]c4ccccc43)c2=O)c1 | i
Cc1nc(-c2ccccc2)cc([C@H]2CN3CC[C@H]2C[C@@H]3CNC(=O)C(C)(C)C)n1 | -1%[44.1 µM]
CC(C)CCN1CCC(N2CCN(S(=O)(=O)c3ccc(F)cc3)CC2)C1=O (centres undefined) | -16%
CCC(=O)N1CC(c2nnc(-c3ccc(C)cc3)o2)C2(CCOCC2)C1 (centres undefined) | -16%
COc1ccc(-c2nc3c(c(SCc4ccc(Br)cc4)n2)Cc2c(CO)cnc(C)c2O3)cc1 | 1.1µM*
O=C(O)COc1ccc(-c2nccc3c2C(=O)N(Cc2cccc(C(F)(F)F)c2)CC(CNC(=O)c2cccc(Cl)c2)O3)cc1 (centres undefined) | 10µM*
COc1ccc(CNC(=O)CC[C@H]2CNC(=O)[C@@H]3[C@@H](CCN3Cc3cccc(Cl)c3)N2C)cc1 | i
CCN(C1CCOCC1)C1CN(C(=O)c2ccoc2)C1 | -21%
O=C(Nc1cccc(F)c1)N1C[C@@H]2C[C@H](C1)c1ccc(-c3cccc(C(F)(F)F)c3)c(=O)n1C2 | 1%
Cc1nc(N)nc(C)c1CC(=O)N1CC2(CCNCC2)CC1C(=O)O (centres undefined) | -11%
O=S(=O)(c1ccc(C(F)(F)F)cc1)N1CCCC(Cn2cnc3cccnc32)C1 (centres undefined) | i
O=C(C1CCN(S(=O)(=O)c2ccc(Br)s2)CC1)N1CCN(c2ccc(F)cc2)CC1 | -8%
Cc1c(C(=O)OC2CCCCC2)[nH]c2c1C(=O)CC(c1ccccc1)C2 (centres undefined) | -16%
Cc1cccc(-n2nc(-c3c(C)nc4scc(CC(=O)NCc5ccccc5)n4c3=O)cc2C)c1 | -12%
CCc1ccc2oc(-c3cccc(NC(=O)c4ccc(N5CCC(C)CC5)c([N+](=O)[O-])c4)c3)nc2c1 | 7.9µM*
CCc1cc(N2CCC3(CC2)CC(c2ccccc2)C(=O)N3)nc(N(C)C)n1 (centres undefined) | -8%
SMILES | Pf Dd2 growth
COc1ccc(C)cc1NC(=O)N1CCC(Oc2ncccc2C(=O)N(C)C)C1 (centres undefined) | i
CN1CCN(Cc2c(O)ccc3cc(-c4ccccc4)c(=O)oc23)CC1 | 10µM*
C=Cc1ccc(CSc2nc(-c3ccc(Cl)cc3)nc3c2Cc2c(CO)cnc(C)c2O3)cc1 | 11µM*
Cc1ccc(C)c(-c2[nH]ncc2CN2CCCn3nc(CO)cc3C2)c1 | -4%
COc1ccc(-c2nn(-c3ccccc3)cc2CN2CCCC(C)(O)C2)c(F)c1 (centres undefined) | i
Cc1nc(C)c(C(=O)N2CCC3(CC2)CC(N2CCCCC2)CCO3)s1 (centres undefined) | 5%
COc1ccc(-c2cc([C@H]3CN4CC[C@H]3C[C@@H]4CNC(=O)NCc3ccccc3)n(C)n2)cc1 | -13%
CCc1c(C)nn(CC(=O)N2CC(C)(C)[C@@](C)(O)C2)c1C | 2%
O=C(N[C@H]1CO[C@H]2[C@@H]1OC[C@@H]2Nc1nccc(-c2ccc(-c3ccccc3)cc2)n1)C1CC1 | 7%
Cc1nc2c(NS(=O)(=O)c3cccc(C#N)c3)cccn2n1 | 3%
Oc1ccc(-c2nc(C3CC3)nc3c2CCN(Cc2ccccc2)CC3)cc1 | -8%
O=C(NCc1ccco1)N1CCOc2ccc(CN3CCc4ccccc4C3)cc2C1 | -18%
CC(C)N1C[C@@H]2OCC(=O)N(CC3CCCCC3)[C@@H]2C1 | i
C=CCNC(=O)N[C@H]1C[C@@H](C(=O)N[C@@H](CCS(C)(=O)=O)C(N)=O)N(C(=O)CSC)C1 | 4%
Cc1ncc(CO)c2c1Oc1nc(-c3ccccc3F)nc(SCC(=O)N3CCCCC3)c1C2 | -8%
O=C(NCc1nc(-c2ccncc2)n[nH]1)C1CCCN(C2CCCC2)C1 (centres undefined) | 25%
COCCNC(=O)[C@@H]1CCC[C@@H](NCc2cccc3c2OCO3)CN(C)C(=O)C1 | i
CC(C)(C)CC(=O)NC[C@H]1OC[C@@H](NCc2ncc[nH]2)[C@@H]1O | 5%[44.1 µM]
CCc1ccccc1Nc1nn2c(=O)c3ccc(C(=O)NC4CCCCC4)cc3nc2s1 | -20%
O=C(c1nc(-c2ccccc2)c2ccccn12)N1CCOCC1 | -27%[44.1 µM]
CCN1C(=O)CCN(C(=O)NC2CCCCC2)CC12CCOCC2 | 2%
CCOc1ccccc1-c1noc(-c2nnn3c2COC(c2ccc(OC)cc2)C3)n1 (centres undefined) | -4%
CCOC(=O)c1ccc(N2C(=O)c3n[nH]c(-c4cccs4)c3C2c2ccc(OC)cc2OC)cc1 (centres undefined) | 11µM*
COc1ccc2c(c1)C1(CCN(C(=O)COc3ccc(Cl)cc3)C1)C(=O)N2C (centres undefined) | 7.1µM*
Cn1c(Cn2cccn2)nnc1C1CC(NC(=O)c2cc(C#N)c[nH]2)C1 (centres undefined) | 2%
SMILES | Pf Dd2 growth
COc1ccc2c(c1)C1(CCN(S(=O)(=O)c3ccc(Cl)cc3)C1)C(=O)N2C (centres undefined) | i
COc1cc(OC)cc(OCC2CN(Cc3cccc(C(F)(F)F)c3)C(=O)c3c(ccnc3-c3ccc(OCC(=O)O)cc3)O2)c1 (centres undefined) | -8%
O=C(NC1C=CS(=O)(=O)C1)c1ccc2nc(-c3ccc(F)cc3)cn2c1 (centres undefined) | -12%
Cc1ccccc1CC(=O)N(C)CC1CCOCC1 | -10%
Cc1ccc(Cl)cc1N1CCN(S(=O)(=O)c2ccc3[nH]c4c(c3c2)CCCC4)CC1 | -25%
CN(Cc1ccccc1)C(=O)[C@H]1O[C@H](CCN2CCN(c3ccccc3)CC2)CC[C@@H]1O | 4.5µM*
Cc1ccc(C2=Nc3ccccc3N(CC(=O)NCc3ccc(Cl)cc3)C(=O)C2)cc1C | -14%
Cc1nc(-c2ccco2)cc([C@H]2CN3CC[C@H]2C[C@@H]3CNC(=O)c2ccccc2)n1 | i
CNC(=O)[C@@H]1CN(C(=O)c2cscn2)C[C@H]1c1nc(COC)no1 | 20%
Cc1nc(-c2cccs2)cc([C@H]2CN3CC[C@H]2C[C@@H]3CNC(=O)c2ccc3c(c2)OCO3)n1 | 8.9µM*
CC(C)CN1C(=O)c2ccccc2C(C(=O)NC(C)C)C12CCCC2 (centres undefined) | -13%
Cc1nc(-c2cccs2)cc([C@H]2CN3CC[C@H]2C[C@@H]3CNC(=O)N2CCOCC2)n1 | i
COc1ccc(-c2nn(-c3ccccc3C)cc2CN2CCCN(C)CC2)cc1F | 7.9µM*
CCN1C(=O)c2ccccc2Sc2ccc(NC(=O)Nc3ccccc3OC)cc21 | 25%
CNC(=O)CCn1ncc2cc(OC3CCc4cccc(-c5ccnc(OC)c5)c43)ccc21 (centres undefined) | -7%
C#CCNC(=O)C[C@@H]1c2nc(NC(=O)c3ccc(C(C)(C)C)cc3)sc2C[C@@H]2[C@](C)(CO)[C@H](O)CC[C@]21C | 4µM*
C=C(C)CNc1ccc(C(=O)N(CC)Cc2nccn2C)cn1 | 3%
Cc1ccc(-c2ccc3nnc(CNC(=O)c4ccccc4F)n3n2)cc1C | -14%
CC(=O)Nc1ccc(-c2ccc(=O)n3c2[C@@H]2C[C@@H](CN(S(=O)(=O)c4cccs4)C2)C3)cc1 | i
